Measurements reported in ChEMBL document CHEMBL4513216, “Probing the Open Global Health Chemical Diversity Library for Multistage-Active Starting Points for Next-Generation Antimalarials” (ACS Infect Dis, 2020).
The campaign covered roughly 65,000 compounds. About 2,100 (3.2%) showed an effect of 50% or more. The median lay at about -52%. The full list was thinned out, with strong results kept by preference.

System: Plasmodium falciparum
Assay: Screen against P. falciparum Asexual Blood Stage (ABS), at 5uM
Type: functional, Dd2
Settings: tested at 5 uM

Point of comparison: `Cc1ccc(CN2C[C@@H]3CN(c4ncc(F)cn4)C[C@@H]3C2)cc1`, INHIBITION -37%. Against it:
- Cc1ccc2c(c1)CCC21CCN(CCO)CC1 — higher, 15.4%
- Cc1ccc2c(c1)C1(CCNCC1)CC2NCCO (stereo unspecified) — higher, -23.2%
- COCCN1CCC2(COCc3cnc(-c4ccccc4)nc32)C1 (stereo unspecified) — higher, 31.2%
- Cc1ccc2c(c1)C(N(C)C)CC21CCN(CCO)CC1 (stereo unspecified) — higher, 74.8%
- Cc1ccc(CNC2CC3(CCN(CCO)CC3)c3ccccc32)s1 (stereo unspecified) — higher, 85.4%
- O=S(=O)(C1CC1)N1CCC2(CCCN(Cc3ccccn3)C2)C1 (stereo unspecified) — higher, 12.2%
- O=C(Cc1ccccn1)N1CCN2C[C@H](OCCN3CCCC3)C[C@H]2C1 — higher, 2.21%
- CC[C@@H]1N(CC2CC2)CCC[C@]12CCC(=O)N2 — lower, -57.5%
- Cc1noc(C)c1CN1CC[C@H]2[C@H]1CCN2CC1CCOCC1 — lower, -92%
- CNC(=O)[C@H]1C[C@@H]2CN(C(=O)c3ccc(C)nc3)C[C@@H]2N1C — higher, -35.1%
- CC(C)C(NC(=O)c1ccccc1)C(=O)N1CCC2(CC1)OCCO2 (stereo unspecified) — lower, -37.3%
- CN(C)C(=O)c1ccc(-c2cccc3c2CCNC3)o1 — lower, -44.3%
- Cn1cc(CNC2CC3(CCN(CC4CC4)CC3)c3ccccc32)cn1 (stereo unspecified) — higher, 87.6%
- CN1C(=O)C2(CCN(CC3CC3)CC2)c2ccccc21 — higher, 25.6%
- Cn1cc(CN2CC[C@]3(C[C@H](Oc4ccccn4)CO3)C2)cn1 — higher, -20.3%
- CNC1CCN(C2CCN(c3ccc(-c4ccco4)cc3)CC2)CC1 — higher, 86.4%
- NCC1CCN(C2CCN(c3ccc(-c4ccco4)cc3)CC2)C1 (stereo unspecified) — higher, 91%
- Cc1oc(-c2ccco2)nc1CC(=O)N1CCN(C2CCC2)CC1 — higher, -14.4%
- NC1CCN(C2CCN(c3ccc(-c4ccco4)cc3)CC2)CC1 — higher, 80.3%
- O=C1NC2(CCCCC2)c2nnnn2-c2ccc(Br)cc21 — lower, -67.2%
- O=C(CCc1ccsc1)N1CCC(C(=O)O)(c2ccccc2)CC1 — lower, -103%
- CCN1CCCN(S(=O)(=O)c2cc3ccccc3o2)CC1 — higher, 84.3%
- NC(=O)CN1CCCN(C(=O)Cc2ccc(F)cc2)CC1 — lower, -158%
- CS(=O)(=O)c1ccc(-c2cc(O)cc(CCC3CCCCN3)c2)cc1 (stereo unspecified) — higher, 70.3%
- CS(=O)(=O)c1ccc(CC(=O)N2CCN3CCNC(=O)C3C2)cc1 (stereo unspecified) — lower, -50.4%
- CCCN1CCN(Cc2nccn2CC)C(C)C1 (stereo unspecified) — lower, -101%
- CCCn1ccnc1CN1CCCC1c1ccccn1 (stereo unspecified) — higher, 86.8%
- CCC(=O)N1CCN(Cc2cnc(C)nc2)[C@H]2CS(=O)(=O)C[C@H]21 — lower, -106%
- O=C1CC2(CCN(Cc3ccc(Cl)s3)C2)C(=O)N1 (stereo unspecified) — lower, -155%
- Cc1ccc(Sc2ccc(CN3CCC4(CCCNC4=O)C3)o2)cc1 (stereo unspecified) — higher, 73.1%
- Cc1nnc(N2CCCC3(CN(Cc4ccncc4)CCO3)C2)o1 (stereo unspecified) — lower, -78.8%
- CC(C)C(=O)N1CCCC2(CCCN2Cc2cccnc2)C1 (stereo unspecified) — higher, -13.9%
- Cc1ccccc1CC(=O)N1C[C@@H](O)[C@H](N2CCN(C)CC2)C1 — lower, -87.9%
- Cc1cccc(CN2CC[C@@H]3[C@@H]2CCN3C(=O)c2cc(C)on2)n1 — lower, -95.7%
- CN(C)[C@@H]1CCN(c2ncccn2)[C@H]1Cc1ccccc1 — higher, 78.1%
- Cc1cc(C(=O)N2CC[C@@H](N(C)C)[C@@H]2Cc2ccccc2)no1 — higher, 74.4%
- CN(C)[C@@H]1CCN(C(=O)Cc2cccs2)[C@H]1Cc1cnn(C)c1 — higher, -4.87%
- CN(C)[C@@H]1CCN(C(=O)Cc2ccc(F)cc2)[C@H]1Cc1ccncc1 — higher, 5.44%
- CN(C)[C@@H]1CCN(c2ncc(F)cn2)[C@H]1Cc1ccccc1 — higher, 89%
- CN(C)[C@@H]1CCN(C(=O)Cc2cccs2)[C@H]1Cc1ccncc1 — lower, -51.7%
- CN(C)C(=O)CN1CC[C@H]2[C@H]1CCN2c1ncccn1 — lower, -109%
- O=S1(=O)NCC2(CCN(Cc3ccc(Cl)s3)C2)Oc2ncccc21 (stereo unspecified) — lower, -56.7%
- O=C1N(c2ccsc2)CCC12CCCN(Cc1cccnc1)C2 (stereo unspecified) — higher, -28.4%
- Cc1ccc(C2(CN3CCN(Cc4cncn4C)CC3)CC2)cc1 — higher, 73.2%
- CCn1cncc1Cn1ncc2ccccc2c1=O — lower, -114%
- Cc1noc(C)c1CN1CCO[C@H]2CN(Cc3cncn3C)C[C@H]21 — lower, -42.6%
- Cn1cncc1CN1C[C@@H]2OCCN(c3ncccn3)[C@@H]2C1 — lower, -99.1%
- COCCn1cncc1CN1CCC(C(C)=O)(c2ccccc2)CC1 — higher, -20.6%
- CCn1cncc1CN1CCN(CC2(c3ccc(C)cc3)CC2)CC1 — higher, 70%
- Cc1ccc(C2(CN3CCN(Cc4cnc(C)n4C)CC3)CC2)cc1 — higher, 95.4%
